Compound activity deposited in PubChem by National Center for Advancing Translational Sciences (NCATS).
LDHA inh: qHTS assay for inhibitors of human lactate dehydrogenase; AID 1347041, 2019; L-lactate dehydrogenase A chain (Homo sapiens), P00338; hit rate 0.15% among 480,000; purified LDHA, NADH/diaphorase-resazurin fluorescence; hits give low values; activity change, % (values are at about 110 or 230 µM); in the data active = activity change below about -30%; inconclusive = mostly about -25% to -30%;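 also: plate controls were DMSO wells for no effect and wells without enzyme for full effect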
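Enzyme activity of human lactate dehydrogenase 5 (2 nM; 0.06 mM NADH, 0.2 mM pyruvate, 5 min, RT) is measured via a resazurin/diaphorase fluorescence readout of residual NADH.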
Nrf2 activator: qHTS of Nrf2 Activators. AREc32 ARE-luciferase reporter (MCF7-derived line), luminescence, 24 h. Potency, µM (top dose mostly 46.1 µM), for inactives: at the highest dose activation, most hits filed as activators. hit rate 0.31% among 410,000; also: potency is read from the fitted curve at half-maximal effect; % of control where 0% means no effect; nearly all actives have a fitted effect of over 65% in size
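For detection, Steady-Glo was added and plates sat 30 min at RT; before that, AREc32_Fluc cells grown overnight in OPTI-MEM/5% FBS had been treated with 23 nL compound for 24 hr at 37 deg C.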
mIDH1 inhibitor: qHTS for Inhibitors of mutant isocitrate dehydrogenase 1 (IDH1): qHTS. Potency, µM (titrated, usually from 76.6 µM), for the others: top-dose activity change, negative = inhibition, hits mostly inhibitors. hit rate 0.093% among 390,000. IDH1-R132H enzyme, NADPH consumption, diaphorase/resazurin fluorescence. AID 602179, 2012; also: potency is read from the fitted curve at half-maximal effect; % is scaled to controls: 0 for no effect and ±100 for the full control effect; nearly all actives have a fitted effect of over 65% in size
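IDH1-R132H (0.5 ug/mL dispensed) in pH 7.5 Tris buffer was preincubated 30 min with compound, then given a substrate mix of 0.016 mM NADPH and 2 mM alpha-KG for 80 min at room temperature; remaining NADPH was read by diaphorase/resazurin fluorescence.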
A549 tox: Nrf2 qHTS screen for inhibitors: counterscreen for cytotoxicity; hit rate 0.16% among 390,000; AID 504648, 2011; A549 ARE-Fluc cells, CellTiter-Fluor viability, 18-24 h; Potency, µM (highest dose often 46 µM), for inactives: at the top dose activity change, negative = cytotoxicity, actives largely listed as inhibitors; also: potency is read from the fitted curve at half-maximal effect; % is scaled to controls: 0 for no effect and ±100 for the full control effect
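Cytotoxicity counterscreen: CellTiter-Fluor fluorescence was measured in A549 ARE_Fluc cells after 18-24 h of compound exposure in a concentration series. The subsequent BugLite luminescent read reports ARE-luciferase activity.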
Nrf2 block: Nrf2 qHTS screen for inhibitors; A549 ARE-Fluc reporter, luciferase luminescence, 18-24 h; Potency, µM (highest dose often 46 µM), inactives show at the top dose activity change, negative = inhibition, most hits filed as inhibitors; hit rate 2.1% among 360,000; AID 504444, 2011; also: potency is read from the fitted curve at half-maximal effect; % is scaled to controls: 0 for no effect and ±100 for the full control effect; nearly all actives have a fitted effect of over 60% in size
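Concentration-response testing used A549 ARE_Fluc cells at 5000 cells/well. Following an 18-24 h compound incubation, viability was read by fluorescence (Ex 405/Em 525) and luciferase output by luminescence.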
12-LOX inh: Primary qHTS assay for inhibitors of human arachidonate 12S-lipoxygenase (ALOX12): Round 2. Potency, µM (doses to about 108 µM), inactives show at the top dose activity change, negative = inhibition, most hits filed as inhibitors. AID 1671190, 2021. purified 12hLO, xylenol orange hydroperoxide absorbance. hit rate 1.1% among 580,000. Polyunsaturated fatty acid lipoxygenase ALOX12 (Homo sapiens), P18054; also: potency is read from the fitted curve at half-maximal effect; % is scaled to controls: 0 for no effect and ±100 for the full control effect
Target sequence (P18054 whole entry, looked up): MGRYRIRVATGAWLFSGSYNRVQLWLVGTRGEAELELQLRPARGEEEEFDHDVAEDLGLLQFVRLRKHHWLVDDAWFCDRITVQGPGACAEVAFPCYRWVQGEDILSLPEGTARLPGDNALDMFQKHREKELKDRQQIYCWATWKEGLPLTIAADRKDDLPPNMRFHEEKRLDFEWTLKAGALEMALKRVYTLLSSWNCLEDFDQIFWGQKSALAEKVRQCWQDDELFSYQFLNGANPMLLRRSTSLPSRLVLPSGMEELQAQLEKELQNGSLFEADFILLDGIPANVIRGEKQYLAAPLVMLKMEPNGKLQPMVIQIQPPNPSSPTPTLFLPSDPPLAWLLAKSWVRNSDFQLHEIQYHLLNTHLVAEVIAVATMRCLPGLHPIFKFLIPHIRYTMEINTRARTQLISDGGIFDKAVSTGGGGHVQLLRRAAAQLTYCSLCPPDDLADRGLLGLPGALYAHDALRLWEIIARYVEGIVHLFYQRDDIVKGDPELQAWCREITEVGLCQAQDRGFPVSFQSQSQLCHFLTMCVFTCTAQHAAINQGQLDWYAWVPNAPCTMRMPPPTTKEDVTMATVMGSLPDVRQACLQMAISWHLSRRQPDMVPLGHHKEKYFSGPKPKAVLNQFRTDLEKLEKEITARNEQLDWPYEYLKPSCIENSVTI
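Hydroperoxide product was detected by ferrous iron/xylenol orange as the 573 to 405 nm absorbance ratio. Arachidonic acid at 40 uM (final) was turned over for 30 min at room temperature by 150 nM human 12hLO, pH 7.0 Hepes buffer, after 15 min compound preincubation.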
The depositor's hits bear a star; ? = inconclusive; . = no result shown; ! = a repeat was not active; [ ] = dose if it differs, or a comment. In the library only some 2.7% were active in any assay of this set; here they are far more common. Unless noted, calls follow the shape of the dose curve; as a rule, active = well fitted curve in the direction sought with a large enough effect; inconclusive = small, poorly fitted or top-dose-only effect, or another doubt; inactive = no such curve, though single readings can be large; an effect the other way counts as inactive or inconclusive.

SMILES	LDHA inh	Nrf2 activator	mIDH1 inhibitor	A549 tox	Nrf2 block	12-LOX inh
Cc1ccccc1Nc1nc(-c2cc3cc(Cl)ccc3oc2=O)cs1	6	.	.	.	.	?
Cc1oc2cc(OCC(=O)N(C)CCO)ccc2c(=O)c1Oc1ccccc1	0	.	.	.	.	?
Cc1c(C(C)(C)C)sc(=N)n1C	0	.	.	.	.	45µM*
O=C1c2ccccc2C(=O)c2c(O)c(O)cc(O)c21	50	3%	-5%	?	-28%	32µM*!
O=C1C=C(c2cccc(Cl)c2O)C[C@@H](c2ccc3c(c2)OCO3)C1	4	2%	-2%	0%	9%	?
COc1ccccc1C(C)N(C)C(=O)Cc1c(C)nc2ccccc2c1C (stereo not given)	17	.	.	.	.	?
Cc1nc([C@H]2CCN(Cc3ccc(C)c(C)c3)C[C@H]2NC(=O)C2CC2)n[nH]1	.	.	.	.	.	63%
Cc1ccc(S(=O)(=O)N2CCCN(C(=O)c3cncn3-c3ccccc3)CC2)cc1	-37*	.	.	.	.	7%
CCn1nc([N+](=O)[O-])c(C(C#N)c2nc3ccccc3n2C)c(Cl)c1=O (stereo not given)	5	?	4%	-10%	0%	-17%
O=C(OCc1cnc(-c2ccccc2)s1)c1ccc(S(=O)(=O)N2CCCC2)cc1	2	.	.	.	.	33%
CC(C)(C)NC(=O)C(c1cc2ccccc2o1)n1c(=O)c(-c2ccco2)nc2ccccc21 (stereo not given)	-4	.	.	.	.	?
CCOC(=O)c1ccc(OCC(=O)c2ccc(O)cc2O)cc1	1	-1%	0%	-1%	?	0%
Cc1sc(/N=C/c2c[nH]c3ccccc23)c(C#N)c1C	8	.	.	.	.	20µM*
CC1=Nc2cc(C(=O)O)ccc2Sc2ccc(Br)cc21	-10	0%	2%	1%	-3%	45µM*
O=C(C1CCN(S(=O)(=O)c2ccc(-n3cnnn3)cc2)CC1)N1CCCCC1	-8	0%	15%	-2%	13µM*	-10%
COc1ccc(S(=O)(=O)N2CCN(c3ccc(F)cc3)CC2)cc1OC	-9	-1%	3%	19%	6%	-89%
CCOC(=O)c1sc(Nc2ccccc2Cl)nc1C	2	11%	6%	17%	?	28µM*
Cc1ccc(-c2nnc3c(C(F)(F)F)nc4ccccc4n23)cc1	-1	0%	-1%	?	23µM*	0%
CNC(=S)N/N=C/c1cn(CCOc2cccc(OC)c2)c2ccccc12	-4	8%	-1%	-14%	?	35µM*
CC(=O)Nc1ccc(S(=O)(=O)Nc2ccc3nc(C)sc3c2)cc1	-1	1%	-2%	-15%	16µM*	-4%
O=C(NC(=S)Nc1ccc(S(=O)(=O)N2CCCCC2)cc1)c1cccs1	-5	1%	-3%	1%	-22%	?
CCCc1c(C)nc2ncnn2c1Nc1ccccc1	6	.	.	.	.	8%
CC(=O)C1=C(C)N(Cc2ccc(F)cc2)C(=S)NC1c1ccc(Br)cc1 (stereo not given)	.	.	.	.	.	35µM*
O=C(CSc1nnc(C2CC2)n1Cc1ccco1)NCC(F)(F)F	0	1%	5%	-3%	7%	-4%
O=C(CCS(=O)(=O)c1ccc2c(c1)CCN2C(=O)C1CC1)NC1CCCCCCC1	2	.	.	.	.	-5%
SMILES	LDHA inh	Nrf2 activator	mIDH1 inhibitor	A549 tox	Nrf2 block	12-LOX inh
Cc1ccc(-n2nnc(C(=O)NC3CCCCCC3)c2C)cc1C	4	.	.	.	.	?
Cc1nc(-c2cccc(NC(=O)c3ccc(-n4cccn4)cc3)c2)cs1	1	1%	-4%	-7%	15µM*	40%
O=C(Sc1nnc(-c2ccccc2)o1)N1c2ccccc2Sc2ccccc21	-4	-1%	6%	-5%	-1%	10µM*
S=C(NCC1CCCO1)Nc1cccc(Cl)c1 (stereo not given)	-7	1%	21%	-2%	2%	-13%
CSc1ccc(C=Nc2cccc(Cl)c2C)cc1	10	.	.	.	.	17%
COC(=O)c1ccc(COc2ccccc2/C=C/C(=O)c2ccc(OCC(=O)O)cc2)cc1	-3	18µM*	9%	-1%	2%	-14%
Cc1nc2ccc(NS(=O)(=O)c3c(C)c(C)cc(C)c3C)cc2s1	12	-1%	0%	-11%	15µM*	?
CC1(C)Cc2c(sc3[nH]c(=S)n(Cc4ccccc4)c(=O)c23)CO1	-3	0%	2%	?	16µM*	?
Cc1ccc(C)c(OCCn2cc(C(=O)c3cccs3)c3ccccc32)c1	-8	3%	-28%	-12%	?	-13%
Cc1ccc(-n2c(CC#N)n[nH]c2=S)c(C)c1	-2	0%	0%	-9%	2%	?
CCn1c(SCc2nc3ccccc3s2)nnc1-c1cccs1	-1	14µM*	7%	3%	?	-10%
O=C(Nc1sc2c(c1C(=O)O)CCCCC2)c1cccs1	-42*	0%	11%	-18%	-19%	-2%
COc1ccc(CCNC(=O)c2ccc(CS(=O)(=O)c3ccc(Cl)cc3)o2)cc1OC	-2	0%	9%	-19%	?	-23%
COc1ccc(OC)c(C2=Nn3c(nnc3C3CCCCC3)SC2)c1	2	0%	-6%	-18%	21µM*	0%
CCC(/C=C1\Sc2ccc(OC)cc2N1CCO)=C\c1sc2ccc(OC)cc2[n+]1CCO	11	?	-2%	21µM*	?	?
CCc1c(C)sc(NC(=O)C(C)(C)C)c1C#N	-5	.	.	.	.	?
CC[C@]12c3[nH]c4ccccc4c3CCN1C(=O)C(CC(=O)NC/C=C(\C)CCC=C(C)C)C[C@@H]2C(=O)N1CCN(C(=O)c2ccco2)CC1 (stereo not given in full)	0	-1%	-20%	-22%	23µM*	?
Cc1ccc(-n2c(SCC(=O)Nc3cccc(S(N)(=O)=O)c3)nc3ccccc32)cc1	-2	3%	?	?	21µM*	-25%
Cn1c(=O)[nH]c(=O)c2c1nc(SCc1ccc(F)cc1)n2Cc1ccccc1	-7	.	.	.	.	-29%
COc1ccc(NC(=O)c2ccc(-c3nc(CSc4ccccc4)c(C)o3)cc2)cc1OC	1	4%	1%	-15%	?	-25%
Cc1ccc(NC(=O)C2CCCN2S(=O)(=O)c2ccc3nc(-c4ccccc4)[nH]c3c2)cc1F (stereo not given)	4	-1%	-8%	-3%	21µM*	?
